This is an account of results in ChEMBL document CHEMBL2218924, “A broad activity screen in support of a chemogenomic map for kinase signalling research and drug discovery” (Biochem J, 2013).

Assay [1] addresses T1, Ephrin type-A receptor 3 (Homo sapiens) (UniProt P29320).
T1 sequence (whole entry): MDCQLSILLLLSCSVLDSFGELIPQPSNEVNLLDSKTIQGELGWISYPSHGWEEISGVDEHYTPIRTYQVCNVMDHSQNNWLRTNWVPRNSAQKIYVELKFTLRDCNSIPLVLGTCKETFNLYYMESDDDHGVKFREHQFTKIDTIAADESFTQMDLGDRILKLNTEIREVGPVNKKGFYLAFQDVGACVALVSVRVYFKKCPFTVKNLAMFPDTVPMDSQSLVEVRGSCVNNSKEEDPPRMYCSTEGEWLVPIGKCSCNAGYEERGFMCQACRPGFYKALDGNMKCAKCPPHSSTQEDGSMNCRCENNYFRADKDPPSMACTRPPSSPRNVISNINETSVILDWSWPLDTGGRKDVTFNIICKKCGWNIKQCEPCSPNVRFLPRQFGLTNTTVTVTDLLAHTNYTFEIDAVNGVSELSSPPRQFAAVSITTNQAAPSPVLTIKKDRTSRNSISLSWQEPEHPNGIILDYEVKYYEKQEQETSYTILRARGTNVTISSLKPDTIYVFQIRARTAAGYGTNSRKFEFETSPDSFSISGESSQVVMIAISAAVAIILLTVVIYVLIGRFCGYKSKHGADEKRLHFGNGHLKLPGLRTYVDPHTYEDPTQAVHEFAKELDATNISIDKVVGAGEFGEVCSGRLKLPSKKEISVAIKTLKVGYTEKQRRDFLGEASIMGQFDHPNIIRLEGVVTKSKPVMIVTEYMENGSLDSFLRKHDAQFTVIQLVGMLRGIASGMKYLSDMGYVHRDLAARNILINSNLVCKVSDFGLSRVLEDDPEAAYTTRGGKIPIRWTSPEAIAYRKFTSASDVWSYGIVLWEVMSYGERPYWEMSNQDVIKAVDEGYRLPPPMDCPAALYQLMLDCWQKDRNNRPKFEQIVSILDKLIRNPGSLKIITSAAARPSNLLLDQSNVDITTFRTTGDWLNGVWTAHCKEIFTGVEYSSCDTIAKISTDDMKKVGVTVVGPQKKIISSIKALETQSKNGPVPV
Particulars: at 10 µM; call rule not given here.

The target in assay [2] is Ephrin type-A receptor 5 (Homo sapiens) (UniProt P54756). Particulars: at 1 µM.
Chain of Ephrin type-A receptor 5 (Homo sapiens) (P54756 whole entry): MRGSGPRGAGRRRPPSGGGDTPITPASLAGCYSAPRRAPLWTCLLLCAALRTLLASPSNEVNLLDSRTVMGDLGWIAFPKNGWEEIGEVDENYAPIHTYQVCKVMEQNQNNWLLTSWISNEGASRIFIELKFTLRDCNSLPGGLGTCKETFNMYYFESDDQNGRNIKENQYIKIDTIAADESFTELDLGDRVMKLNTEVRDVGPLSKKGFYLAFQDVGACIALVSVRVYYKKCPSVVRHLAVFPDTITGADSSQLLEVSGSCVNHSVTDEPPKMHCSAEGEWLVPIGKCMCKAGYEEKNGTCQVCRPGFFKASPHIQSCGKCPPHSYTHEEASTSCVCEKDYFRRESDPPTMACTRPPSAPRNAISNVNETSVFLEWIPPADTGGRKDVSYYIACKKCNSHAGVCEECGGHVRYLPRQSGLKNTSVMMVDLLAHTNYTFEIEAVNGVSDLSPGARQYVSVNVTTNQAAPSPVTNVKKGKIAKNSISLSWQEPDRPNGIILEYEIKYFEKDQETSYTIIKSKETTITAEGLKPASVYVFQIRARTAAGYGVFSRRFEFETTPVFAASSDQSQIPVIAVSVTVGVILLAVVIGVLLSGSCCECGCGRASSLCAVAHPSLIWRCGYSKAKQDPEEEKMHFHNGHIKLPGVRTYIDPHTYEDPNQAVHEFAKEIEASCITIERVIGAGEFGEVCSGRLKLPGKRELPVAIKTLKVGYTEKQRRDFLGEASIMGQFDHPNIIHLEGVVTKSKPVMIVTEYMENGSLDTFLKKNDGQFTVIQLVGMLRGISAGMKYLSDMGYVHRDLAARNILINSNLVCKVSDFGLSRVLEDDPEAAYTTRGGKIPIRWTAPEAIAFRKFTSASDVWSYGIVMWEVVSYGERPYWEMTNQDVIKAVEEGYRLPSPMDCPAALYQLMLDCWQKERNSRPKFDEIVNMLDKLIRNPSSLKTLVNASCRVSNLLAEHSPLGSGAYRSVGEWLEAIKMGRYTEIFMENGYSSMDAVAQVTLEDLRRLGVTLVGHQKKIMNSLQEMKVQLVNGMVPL
The target is the same in assay [3]. Particulars: at 10 µM.
Assay [4] concerns the target Ephrin type-A receptor 7 (Homo sapiens) (UniProt Q15375). To be noted: at 1 µM.
For assay [5] the target is unchanged. Particulars: at 10 µM.
In assay [6] the target is T2, Ephrin type-A receptor 8 (Homo sapiens) (UniProt P29322).
T2 sequence (whole entry): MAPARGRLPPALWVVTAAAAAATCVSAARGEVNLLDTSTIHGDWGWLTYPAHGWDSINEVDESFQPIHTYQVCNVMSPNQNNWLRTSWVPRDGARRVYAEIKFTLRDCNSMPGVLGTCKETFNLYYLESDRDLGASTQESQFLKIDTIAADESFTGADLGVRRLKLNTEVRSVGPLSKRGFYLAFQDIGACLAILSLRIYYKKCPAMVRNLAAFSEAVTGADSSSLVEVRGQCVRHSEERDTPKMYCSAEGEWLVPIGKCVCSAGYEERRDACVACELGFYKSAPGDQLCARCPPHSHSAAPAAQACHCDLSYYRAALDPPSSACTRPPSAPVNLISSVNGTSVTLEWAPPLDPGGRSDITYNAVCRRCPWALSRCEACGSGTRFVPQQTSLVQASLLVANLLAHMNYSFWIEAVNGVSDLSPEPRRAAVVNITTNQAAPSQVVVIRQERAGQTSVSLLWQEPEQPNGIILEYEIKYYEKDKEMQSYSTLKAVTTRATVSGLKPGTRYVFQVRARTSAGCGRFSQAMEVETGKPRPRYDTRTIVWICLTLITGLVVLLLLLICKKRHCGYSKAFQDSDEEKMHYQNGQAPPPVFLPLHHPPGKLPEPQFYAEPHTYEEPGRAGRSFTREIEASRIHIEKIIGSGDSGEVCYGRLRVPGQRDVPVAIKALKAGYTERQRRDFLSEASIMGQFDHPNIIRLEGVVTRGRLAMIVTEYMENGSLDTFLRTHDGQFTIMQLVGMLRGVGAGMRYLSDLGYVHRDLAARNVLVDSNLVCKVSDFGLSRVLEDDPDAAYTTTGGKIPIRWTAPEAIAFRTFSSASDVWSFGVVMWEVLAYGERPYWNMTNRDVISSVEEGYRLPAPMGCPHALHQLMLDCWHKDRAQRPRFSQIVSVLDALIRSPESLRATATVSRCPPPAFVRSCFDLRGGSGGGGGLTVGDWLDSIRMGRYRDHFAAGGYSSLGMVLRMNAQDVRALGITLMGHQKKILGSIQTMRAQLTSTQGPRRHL
To be noted: at 1 µM.

Assay [7] concerns the target T2, Ephrin type-A receptor 8 (Homo sapiens). To be noted: at 10 µM.
Assay [8] concerns the target T3, Ephrin type-B receptor 1 (Homo sapiens) (UniProt P54762).
T3 sequence (whole entry): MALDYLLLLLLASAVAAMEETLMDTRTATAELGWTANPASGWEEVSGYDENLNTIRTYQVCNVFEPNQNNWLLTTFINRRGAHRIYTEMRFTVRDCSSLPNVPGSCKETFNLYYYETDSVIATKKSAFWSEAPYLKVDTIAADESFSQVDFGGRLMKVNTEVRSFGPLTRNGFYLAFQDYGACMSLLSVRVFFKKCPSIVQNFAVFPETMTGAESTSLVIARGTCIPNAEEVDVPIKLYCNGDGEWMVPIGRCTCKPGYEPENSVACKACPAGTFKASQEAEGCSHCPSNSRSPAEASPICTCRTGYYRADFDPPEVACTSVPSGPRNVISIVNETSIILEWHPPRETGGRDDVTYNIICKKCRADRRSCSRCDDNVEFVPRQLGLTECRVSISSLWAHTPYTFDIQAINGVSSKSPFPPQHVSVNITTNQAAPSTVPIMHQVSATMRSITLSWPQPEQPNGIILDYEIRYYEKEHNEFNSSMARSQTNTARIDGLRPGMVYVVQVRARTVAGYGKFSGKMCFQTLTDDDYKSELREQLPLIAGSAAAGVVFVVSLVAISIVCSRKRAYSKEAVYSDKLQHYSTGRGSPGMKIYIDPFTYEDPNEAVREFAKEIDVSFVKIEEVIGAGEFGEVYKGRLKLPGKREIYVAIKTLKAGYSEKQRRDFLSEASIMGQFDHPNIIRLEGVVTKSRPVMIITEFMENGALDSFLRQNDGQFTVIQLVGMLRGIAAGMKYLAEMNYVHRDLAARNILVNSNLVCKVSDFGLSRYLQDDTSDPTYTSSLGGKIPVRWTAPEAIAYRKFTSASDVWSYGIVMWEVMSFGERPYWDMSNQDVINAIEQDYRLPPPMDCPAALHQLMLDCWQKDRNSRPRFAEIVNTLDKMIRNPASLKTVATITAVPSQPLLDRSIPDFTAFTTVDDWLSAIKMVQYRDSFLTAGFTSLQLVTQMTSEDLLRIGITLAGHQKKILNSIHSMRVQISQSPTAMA
Particulars: at 1 µM.

Assay [9] concerns the target T3, Ephrin type-B receptor 1 (Homo sapiens). Particulars: at 10 µM.
Assay [10] deals with T4, Ephrin type-B receptor 2 (Homo sapiens) (UniProt P29323).
T4 sequence (whole entry): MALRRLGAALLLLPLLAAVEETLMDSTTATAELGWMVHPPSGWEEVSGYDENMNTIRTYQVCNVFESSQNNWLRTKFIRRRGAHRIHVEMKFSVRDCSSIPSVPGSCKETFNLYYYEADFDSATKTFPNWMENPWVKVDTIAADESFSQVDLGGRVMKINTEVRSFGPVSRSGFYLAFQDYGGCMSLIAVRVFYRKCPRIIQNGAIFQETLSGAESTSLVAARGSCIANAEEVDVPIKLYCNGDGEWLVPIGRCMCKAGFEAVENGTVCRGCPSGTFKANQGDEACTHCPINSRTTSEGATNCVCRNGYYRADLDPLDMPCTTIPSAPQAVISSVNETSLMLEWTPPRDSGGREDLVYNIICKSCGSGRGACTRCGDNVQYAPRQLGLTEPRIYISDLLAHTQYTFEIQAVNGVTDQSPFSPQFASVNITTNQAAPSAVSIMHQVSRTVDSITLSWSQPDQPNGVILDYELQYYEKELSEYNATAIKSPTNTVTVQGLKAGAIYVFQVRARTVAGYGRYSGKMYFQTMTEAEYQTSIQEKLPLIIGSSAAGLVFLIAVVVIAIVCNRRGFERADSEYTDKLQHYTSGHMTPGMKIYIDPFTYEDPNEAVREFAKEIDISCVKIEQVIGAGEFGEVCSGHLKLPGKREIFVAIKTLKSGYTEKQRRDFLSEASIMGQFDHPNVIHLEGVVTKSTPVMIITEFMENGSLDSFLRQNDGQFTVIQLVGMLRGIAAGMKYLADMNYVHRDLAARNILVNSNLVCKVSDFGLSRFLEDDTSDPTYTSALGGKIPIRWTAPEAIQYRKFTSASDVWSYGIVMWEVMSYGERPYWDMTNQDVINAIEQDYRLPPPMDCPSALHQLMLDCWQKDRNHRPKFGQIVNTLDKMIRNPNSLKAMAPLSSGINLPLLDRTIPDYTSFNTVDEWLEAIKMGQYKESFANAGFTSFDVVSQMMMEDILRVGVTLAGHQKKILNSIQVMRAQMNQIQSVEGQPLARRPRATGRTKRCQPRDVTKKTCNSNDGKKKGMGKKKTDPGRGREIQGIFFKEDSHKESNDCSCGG
Particulars: at 1 µM.

Assay [11] concerns the target T4, Ephrin type-B receptor 2 (Homo sapiens). Particulars: at 10 µM.
The target of assay [12] is T5, Ephrin type-B receptor 3 (Homo sapiens) (UniProt P54753).
T5 sequence (whole entry): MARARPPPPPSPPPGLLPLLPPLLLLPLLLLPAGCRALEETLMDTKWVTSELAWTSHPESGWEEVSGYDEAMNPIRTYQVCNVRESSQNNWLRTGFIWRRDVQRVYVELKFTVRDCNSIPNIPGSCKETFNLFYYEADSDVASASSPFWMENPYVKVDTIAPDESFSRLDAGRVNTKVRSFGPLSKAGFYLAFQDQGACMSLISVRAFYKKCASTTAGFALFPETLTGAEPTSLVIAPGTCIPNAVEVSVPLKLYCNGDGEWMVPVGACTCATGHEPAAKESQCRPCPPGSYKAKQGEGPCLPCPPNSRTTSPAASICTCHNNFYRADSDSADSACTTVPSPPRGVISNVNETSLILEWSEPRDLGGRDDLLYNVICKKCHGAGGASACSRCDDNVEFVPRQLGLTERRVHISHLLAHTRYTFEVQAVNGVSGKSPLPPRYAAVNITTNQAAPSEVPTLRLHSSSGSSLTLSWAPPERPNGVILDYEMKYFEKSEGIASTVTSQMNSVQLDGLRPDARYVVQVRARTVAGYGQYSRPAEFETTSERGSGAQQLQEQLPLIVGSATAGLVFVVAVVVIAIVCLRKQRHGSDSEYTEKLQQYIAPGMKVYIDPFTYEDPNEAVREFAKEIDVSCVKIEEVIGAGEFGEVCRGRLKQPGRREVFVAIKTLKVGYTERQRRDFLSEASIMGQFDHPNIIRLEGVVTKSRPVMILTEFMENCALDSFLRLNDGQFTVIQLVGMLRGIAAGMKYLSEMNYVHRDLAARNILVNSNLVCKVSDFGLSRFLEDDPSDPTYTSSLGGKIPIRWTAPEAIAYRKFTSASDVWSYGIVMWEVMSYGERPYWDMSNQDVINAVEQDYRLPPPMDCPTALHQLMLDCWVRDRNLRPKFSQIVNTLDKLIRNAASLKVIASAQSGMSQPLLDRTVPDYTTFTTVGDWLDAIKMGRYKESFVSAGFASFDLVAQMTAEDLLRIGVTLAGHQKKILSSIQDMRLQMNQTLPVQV
To be noted: at 1 µM.

Assay [13] has as its target T6, Ephrin type-B receptor 4 (Homo sapiens) (UniProt P54760).
T6 sequence (whole entry): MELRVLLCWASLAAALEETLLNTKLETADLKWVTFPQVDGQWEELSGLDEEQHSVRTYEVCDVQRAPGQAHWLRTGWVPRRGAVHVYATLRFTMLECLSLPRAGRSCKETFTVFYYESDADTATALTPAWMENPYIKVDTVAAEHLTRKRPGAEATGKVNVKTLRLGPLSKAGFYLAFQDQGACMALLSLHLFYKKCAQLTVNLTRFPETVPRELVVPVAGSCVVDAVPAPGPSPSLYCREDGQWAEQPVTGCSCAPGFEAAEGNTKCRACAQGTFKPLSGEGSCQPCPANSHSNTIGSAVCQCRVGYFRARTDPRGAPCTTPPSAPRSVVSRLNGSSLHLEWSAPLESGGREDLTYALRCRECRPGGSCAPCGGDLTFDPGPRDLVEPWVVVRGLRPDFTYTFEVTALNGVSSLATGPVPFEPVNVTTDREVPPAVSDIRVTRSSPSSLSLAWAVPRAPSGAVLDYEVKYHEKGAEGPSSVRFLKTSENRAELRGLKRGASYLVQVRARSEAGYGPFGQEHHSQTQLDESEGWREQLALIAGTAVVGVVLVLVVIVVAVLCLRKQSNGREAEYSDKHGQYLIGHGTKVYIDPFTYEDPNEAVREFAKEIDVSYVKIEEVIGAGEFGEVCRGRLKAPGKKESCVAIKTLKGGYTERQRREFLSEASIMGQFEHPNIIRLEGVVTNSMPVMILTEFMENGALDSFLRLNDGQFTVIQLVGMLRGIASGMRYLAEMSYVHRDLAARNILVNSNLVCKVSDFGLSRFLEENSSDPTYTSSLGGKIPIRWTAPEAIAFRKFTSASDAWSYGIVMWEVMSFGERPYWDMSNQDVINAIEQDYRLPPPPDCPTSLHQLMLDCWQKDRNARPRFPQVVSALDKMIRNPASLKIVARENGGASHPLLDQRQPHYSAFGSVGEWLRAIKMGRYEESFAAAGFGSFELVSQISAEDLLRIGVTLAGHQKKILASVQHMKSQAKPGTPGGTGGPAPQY
To be noted: at 1 µM.

Assay [14] deals with T6, Ephrin type-B receptor 4 (Homo sapiens). Particulars: at 10 µM.
Assay [15] has as its target Receptor tyrosine-protein kinase erbB-4 (Homo sapiens) (UniProt Q15303). Particulars: at 1 µM.
For assay [16] the target is unchanged. To be noted: at 10 µM.
The target of assay [17] is Focal adhesion kinase 1 (Homo sapiens) (UniProt Q05397). To be noted: at 1 µM.
Chain of Focal adhesion kinase 1 (Homo sapiens) (Q05397 2-1052 limits assumed): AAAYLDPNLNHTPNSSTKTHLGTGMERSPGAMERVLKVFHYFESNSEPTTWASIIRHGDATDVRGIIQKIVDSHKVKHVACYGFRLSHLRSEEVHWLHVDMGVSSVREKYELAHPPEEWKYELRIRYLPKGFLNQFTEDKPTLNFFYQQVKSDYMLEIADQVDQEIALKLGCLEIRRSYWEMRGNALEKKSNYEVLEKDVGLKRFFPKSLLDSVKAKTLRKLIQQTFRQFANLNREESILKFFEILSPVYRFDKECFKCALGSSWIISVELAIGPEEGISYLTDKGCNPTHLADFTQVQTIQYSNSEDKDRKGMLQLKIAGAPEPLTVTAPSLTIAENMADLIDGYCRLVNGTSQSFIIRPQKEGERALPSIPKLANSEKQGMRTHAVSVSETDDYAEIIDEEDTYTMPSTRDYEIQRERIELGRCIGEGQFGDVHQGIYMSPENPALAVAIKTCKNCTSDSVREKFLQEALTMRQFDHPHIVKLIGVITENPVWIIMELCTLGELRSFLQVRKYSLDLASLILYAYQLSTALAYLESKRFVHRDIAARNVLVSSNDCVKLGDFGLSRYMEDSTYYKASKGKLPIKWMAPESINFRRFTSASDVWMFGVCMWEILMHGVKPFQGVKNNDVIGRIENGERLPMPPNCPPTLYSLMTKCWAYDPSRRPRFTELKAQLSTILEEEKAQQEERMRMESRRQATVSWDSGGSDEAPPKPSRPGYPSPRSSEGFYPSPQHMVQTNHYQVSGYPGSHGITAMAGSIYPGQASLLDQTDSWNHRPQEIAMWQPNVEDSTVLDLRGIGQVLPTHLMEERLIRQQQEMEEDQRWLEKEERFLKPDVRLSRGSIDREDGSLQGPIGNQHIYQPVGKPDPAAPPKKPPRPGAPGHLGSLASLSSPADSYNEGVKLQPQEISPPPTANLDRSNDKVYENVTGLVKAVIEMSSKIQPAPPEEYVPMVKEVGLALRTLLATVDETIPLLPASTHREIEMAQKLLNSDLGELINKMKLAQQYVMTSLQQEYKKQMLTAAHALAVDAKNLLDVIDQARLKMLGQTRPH

Chain of Ephrin type-A receptor 7 (Homo sapiens) (Q15375 28-998 limits assumed): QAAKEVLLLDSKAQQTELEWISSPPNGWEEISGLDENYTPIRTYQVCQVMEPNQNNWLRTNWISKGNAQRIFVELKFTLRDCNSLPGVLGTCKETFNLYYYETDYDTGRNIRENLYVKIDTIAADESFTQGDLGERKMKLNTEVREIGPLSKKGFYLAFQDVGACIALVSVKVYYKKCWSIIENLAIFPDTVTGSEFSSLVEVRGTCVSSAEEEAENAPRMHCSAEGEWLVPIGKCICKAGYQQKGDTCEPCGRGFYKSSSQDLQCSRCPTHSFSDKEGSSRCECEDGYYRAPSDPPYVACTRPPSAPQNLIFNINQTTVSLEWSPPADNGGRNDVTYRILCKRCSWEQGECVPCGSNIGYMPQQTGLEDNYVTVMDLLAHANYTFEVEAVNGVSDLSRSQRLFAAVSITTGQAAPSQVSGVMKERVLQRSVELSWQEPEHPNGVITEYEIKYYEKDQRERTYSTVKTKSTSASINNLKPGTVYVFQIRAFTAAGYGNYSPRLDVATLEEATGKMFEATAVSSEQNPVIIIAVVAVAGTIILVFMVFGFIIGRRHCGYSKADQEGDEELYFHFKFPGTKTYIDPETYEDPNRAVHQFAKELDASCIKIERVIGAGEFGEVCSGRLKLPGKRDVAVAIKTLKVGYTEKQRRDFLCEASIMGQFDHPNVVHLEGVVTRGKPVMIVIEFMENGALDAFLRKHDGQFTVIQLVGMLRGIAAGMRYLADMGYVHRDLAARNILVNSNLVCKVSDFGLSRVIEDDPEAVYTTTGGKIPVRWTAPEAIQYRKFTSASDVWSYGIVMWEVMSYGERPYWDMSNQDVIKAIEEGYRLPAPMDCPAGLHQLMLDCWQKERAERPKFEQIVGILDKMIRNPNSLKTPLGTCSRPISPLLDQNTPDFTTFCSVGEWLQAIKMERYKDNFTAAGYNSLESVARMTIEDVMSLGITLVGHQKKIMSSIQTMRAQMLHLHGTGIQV
Chain of Receptor tyrosine-protein kinase erbB-4 (Homo sapiens) (Q15303 whole entry): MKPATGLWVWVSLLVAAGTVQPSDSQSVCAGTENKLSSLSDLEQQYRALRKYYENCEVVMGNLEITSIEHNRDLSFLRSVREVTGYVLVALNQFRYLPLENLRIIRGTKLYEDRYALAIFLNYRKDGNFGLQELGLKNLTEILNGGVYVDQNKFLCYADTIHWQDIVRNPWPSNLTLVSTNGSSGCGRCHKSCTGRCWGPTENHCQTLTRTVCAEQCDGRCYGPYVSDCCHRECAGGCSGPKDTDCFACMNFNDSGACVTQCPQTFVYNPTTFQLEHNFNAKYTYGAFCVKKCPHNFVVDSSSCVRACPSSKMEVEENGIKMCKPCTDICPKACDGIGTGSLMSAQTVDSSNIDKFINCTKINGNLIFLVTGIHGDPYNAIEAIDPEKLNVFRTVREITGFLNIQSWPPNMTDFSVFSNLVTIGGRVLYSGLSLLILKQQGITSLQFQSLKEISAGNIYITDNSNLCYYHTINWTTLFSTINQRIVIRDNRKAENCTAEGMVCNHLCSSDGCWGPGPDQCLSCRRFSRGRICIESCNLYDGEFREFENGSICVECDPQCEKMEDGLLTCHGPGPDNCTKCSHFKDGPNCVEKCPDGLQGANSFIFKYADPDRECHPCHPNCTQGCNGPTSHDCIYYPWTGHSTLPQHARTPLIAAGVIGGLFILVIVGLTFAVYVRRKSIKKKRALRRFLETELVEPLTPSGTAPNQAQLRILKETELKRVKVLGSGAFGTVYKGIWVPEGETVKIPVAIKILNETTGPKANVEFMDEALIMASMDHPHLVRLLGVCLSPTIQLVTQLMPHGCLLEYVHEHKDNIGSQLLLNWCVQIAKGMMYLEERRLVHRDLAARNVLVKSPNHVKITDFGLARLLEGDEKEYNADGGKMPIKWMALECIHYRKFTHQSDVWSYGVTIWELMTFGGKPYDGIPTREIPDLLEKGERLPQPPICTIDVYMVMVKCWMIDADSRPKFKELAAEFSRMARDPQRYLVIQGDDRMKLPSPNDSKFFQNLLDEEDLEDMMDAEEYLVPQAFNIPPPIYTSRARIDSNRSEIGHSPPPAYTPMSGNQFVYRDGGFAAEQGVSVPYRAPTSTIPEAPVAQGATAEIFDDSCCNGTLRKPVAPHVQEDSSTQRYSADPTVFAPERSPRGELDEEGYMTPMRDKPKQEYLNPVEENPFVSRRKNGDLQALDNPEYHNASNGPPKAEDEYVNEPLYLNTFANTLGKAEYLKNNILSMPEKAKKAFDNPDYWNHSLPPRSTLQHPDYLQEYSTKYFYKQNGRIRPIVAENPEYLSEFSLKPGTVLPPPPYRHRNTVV

For `Cn1nc2c3c(cccc31)C(=O)c1ccccc1-2`, the residual activity in assay [1] came to 73%; in assay [2], 110%; in assay [3], 99%; in assay [4], 95%; in [5], 88%; in assay [6] it was 94%. In addition, the residual activity in [7] was 81%; in [8], 94%; in assay [9], 77%; in [10], 108%; in assay [11], 109%; in assay [12], 104% (inactive). Further, the residual activity in [13] turned out to be 87%; in assay [14] it was 83%; in [15], 93%; in [16], 90%; in assay [17], 95%.

One may read the residual activity as the signal under treatment as a percentage of the control signal.
